# In PubChem BioAssay (NCI):
# About 79,000 compounds went through this panel and 15% of them were active in at least one assay; those are over-represented in the sample as a whole. Calls of active or inactive are those of the source. No stated cut-off is given here; in the data, active means growth inhibition above about 70%; inactive means the rest.
# Assay: NCI Yeast Anticancer Drug Screen. Data for the sgs1 mgt1 strain (AID 161);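 further: 0% = growth of cultures given vehicle only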
# Settings: S. cerevisiae sgs1 mgt1 strain, at 50.0 µM, stronger effect = higher value
# Outline: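 Test agents were incubated with a DNA-repair-mutant yeast strain. Growth was then read and compared against vehicle-treated controls.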
row,SMILES,growth inhibition
1,[Au].[NH-]CC[NH-].[NH-]CC[NH-],-17.4% (inactive)
2,C1C[OH+]CC[OH+]CC[OH+]CC[OH+]CC[OH+]1.[Cl-].[V],-1.95% (inactive)
3,Clc1ccc(N=P(c2ccccc2)(c2ccccc2)c2ccccc2)cc1.[Cl][Cd][Cl],81.8% (active)
4,C=CCOCC1CO1 (stereo not drawn),11.1% (inactive)
5,CC1CN1P(=O)(N1CCc2ccccc21)N1CC1C (stereo not drawn),-5.6% (inactive)
6,CCCCCCCCCCCCCCCCS(=O)(=O)c1ccc(S(=O)(=O)F)cc1NC(=O)C(F)(F)F,-3.6% (inactive)
7,CC(=O)c1ccc(Br)cc1,-0.65% (inactive)
8,COc1cccc(N2CCNCC2)c1,12.4% (inactive)
9,CCC(N)CBr (stereo not drawn),-9.5% (inactive)
10,CN(C)C1C(=O)C(C(=O)NP(=O)(NCCCO)N(CCCl)CCCl)=C(O)C2(O)C(=O)C3=C(O)c4c(O)cccc4C(C)(O)C3CC12 (stereo not drawn),21.9% (inactive)
11,Cc1ccc(C[N+](C)(C)C)cc1,6.7% (inactive)
12,NC1=NC(N)=N1,-6.2% (inactive)
13,N=c1nc(N)n2c(N)nc(=N)n12,-1.55% (inactive)
14,O=[N+]([O-])c1cc(Br)c(O)c(Br)c1,5.15% (inactive)
15,O=C1CCC(=O)N1c1ccc([As](=O)(O)O)cc1,13.2% (inactive)
16,O=[N+]([O-])c1ccc(-n2nc3ccc4c(no[n+]4[O-])c3n2)cc1,20.1% (inactive)
17,CN1CCN[C@@H]2CCCC[C@@H]21,-10.2% (inactive)
18,N#CCC(=O)[O][Sn]([c]1ccccc1)([c]1ccccc1)[c]1ccccc1,98.8% (active)
